Laboratory results reported in PubChem BioAssay AID588343 (Broad Institute, 2011).
About 650 (54%) of roughly 1,200 compounds were called active. Inconclusive results (about 5%) are left out.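 How the source made its calls: active means signal-lowering curve whose fitted half-maximal concentration is at or below ten times the top valid dose tested; inconclusive means flat curve with 30 to 70% inhibition, or poor fit; inactive means signal increase, flat within 30%, or potency beyond limit.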 The set was probably picked from earlier hits. Only a sample is shown. Potency and affinity values are given separately.

Test: EBV LMP1 TES2 canonical NF-kB signalling blockers – cell-based, HEK293, luciferase, cherry-pick, dose response (AID 588343);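 further: 0% = median of neutral control wells and -100% = MG132 positive control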
Details: HEK293 LMP1 TES2 NF-kB luciferase reporter, 16 h; series mostly up to 35 µM; activity change, negative = inhibition: at the top concentration

Activity change, negative = inhibition, inactive:
Cc1cc(N)nc(=O)n1C1CC(O)C(CO)O1 (stereo not drawn) 3.79%
O=C1CN(C(=O)c2ccc(F)c(S(=O)(=O)N3CCOCC3)c2)c2ccccc2N1 2.87%
COc1ccc(C(=O)OCC(=O)c2c[nH]c3ccccc23)cc1OC 19.4%
O=C(O)c1cc(=O)c2c(OCC(O)COc3cccc4oc(C(=O)O)cc(=O)c34)cccc2o1 -2.82%
Cc1ccc(NS(=O)(=O)c2ccc(NC(=O)C(C)Sc3ccc(Cl)cc3)cc2)c(C)c1 (stereo not drawn) -1.07%
COc1ccc(CNC(=O)COC(=O)[C@@H]2CCCN2C(=O)c2cccs2)cc1 12.8%
O=[N+]([O-])c1ccc(Cl)c(S(=O)(=O)NCC2CCCO2)c1 (stereo not drawn) -1.9%
CSc1ccc2c(c1)C(N1CCN(C)CC1)Cc1ccccc1S2 (stereo not drawn) 26.9%
O=C(c1ccc(C#CC2(O)CCCCC2)cc1)N1CCN(C(c2ccccc2)c2ccccc2)CC1 12.4%
COCCNC(=O)NC12CC3(C)CC(C)(CC(C)(C3)C1)C2 -9.45%
COc1cc(CC(=O)N(c2ccccc2)c2nc(C)cs2)cc(OC)c1OC -10.2%
Clc1ccc(-c2ccnc(Oc3ccc4ccccc4c3)n2)cc1 -0.802%
Cc1ccc(-c2cc(N)n3nc(-c4ccc(C)cc4)cc3n2)cc1 -2.58%
COC(=O)c1ccccc1NC(=O)CC(=O)Nc1ccccc1C(=O)OC -4.89%
Cc1nc(SCC(=O)c2cccc([N+](=O)[O-])c2)n[nH]1 -9.98%
C[C@H](CO)N1C[C@H](C)[C@@H](CN(C)C(=O)NC2CCCCC2)Oc2c(NS(=O)(=O)c3cn(C)cn3)cccc2C1=O -12.5%
NC1=NC(=O)NC1(c1ccccc1)c1ccccc1 -6.22%
C[C@H](NC(=O)N1CCn2c1nc1ccccc12)C(=O)NCC1CCCO1 (stereo partly drawn) -8.38%
COc1cc2nc(N3CCN(C(=O)C4CCCO4)CC3)nc(N)c2cc1OC (stereo not drawn) -3.99%
CCOC(=O)OC(C)OC(=O)[C@@H]1N2C(=O)[C@@H](NC(=O)[C@H](N)c3ccccc3)[C@H]2SC1(C)C (stereo partly drawn) 33.8%
CSc1oc(-c2ccc(F)cc2)nc1S(=O)(=O)c1ccc(F)cc1 -11.4%
CC(NC(=O)CCOc1ccccc1)c1ccccc1 (stereo not drawn) 18.7%
O=C(O)c1cn2c3c(ccc(Cl)c3c1=O)OCC2 48.2%
Oc1cccc(/C=N/NC(=S)NCCN2CCOCC2)c1O 9.95%
CN(C)CCC(c1ccccc1)c1ccccn1 (stereo not drawn) -3.57%
COC(=O)CN(c1ccccc1F)S(=O)(=O)c1ccc(C)cc1 1.91%
CC(=O)O[C@H]1CC[C@@]2(C)C(=CC[C@H]3[C@@H]4CC[C@H](C(C)=O)[C@@]4(C)CC[C@@H]32)C1 33%
CN(C)/C=C/C(=O)c1ccc2noc(-c3ccccc3)c2c1 -14.1%
CCON1C(=O)C2(CCCCC2)C(=O)C12C=CCCC2 (stereo not drawn) 14.9%
CCN(CC)c1ccc(NC(=O)c2cccc(F)c2)c(C)c1 -2.49%
CCOC(=O)CCSc1nc(N2CCOCC2)c2c(c1C#N)CC(C)(C)OC2 39.6%
CSc1nc(C)nc2c1c(=O)n(C)c(=O)n2C 3%
COCCn1c(SCc2ccc(C(=O)OC)o2)nnc1-c1c[nH]c2ccccc12 -5.45%
CCOc1ccc(NC(=O)CCc2nnc3ccc(N4CCC5(CC4)OCCO5)nn23)cc1 -2.59%
COc1ccc(C2CC(C(F)(F)F)n3ncc(C(=O)NCc4cccnc4)c3N2)cc1OC (stereo not drawn) -9.55%
CCCCCC(=O)NC(=S)Nc1ccc(Br)cc1C -9.81%
CC(CNC1CCCCC1)OC(=O)c1ccccc1 (stereo not drawn) 33.2%
CCC(=O)NC(=S)Nc1ccccc1C(F)(F)F 0.113%
CCN(C(=O)c1cccc(NC(=O)c2ccccc2)c1)C1CCCCC1 8.9%
COc1ccc(C(=O)N(CN2CCCC2=O)c2cc(C)on2)cc1OC 5.34%
O=C1OCC2=C1C(c1ccc3c(c1)OCO3)c1cc3c(cc1O2)OCO3 (stereo not drawn) -9.53%
CNC1(C)[C@H]2CC[C@H](C2)C1(C)C (stereo partly drawn) 1.19%
Cc1ccc(NC(=O)/C=N/OCC(=O)NCc2ccccc2Cl)cc1 19.4%
COCC(=O)N(C)c1nnc(-c2ccccn2)s1 13.8%
Cc1cc(C)cc(C(=O)NCCC(=O)NCc2cc(=O)n(C)c(=O)n2C)c1 -6.55%
CCOCCCNC(=O)CN1C(=O)/C(=C\c2ccc(C)cc2)Sc2ccccc21 2.45%
Cc1ccc(S(=O)(=O)N2CCC[C@H]2C(=O)Nc2ccccc2C)cc1 -11.7%
CCN(C(=O)c1cc(OC)c(OC)c(OC)c1)C1CCCCC1 -5.54%
C[C@]12CC[C@@H]3c4ccc(OS(=O)(=O)O)cc4CC[C@H]3[C@@H]1CCC2=O 4.2%
O=c1c([N+](=O)[O-])cn(Cc2ccccc2)c(=O)n1Cc1ccccc1 20.6%
C[C@@]12C(=O)N(Cc3ccccc3)CC(=O)N1[C@H](/C=C/c1ccccc1)[C@@H]1C(=O)N(c3ccccc3)C(=O)[C@@H]12 14.8%
O=c1cc(-c2ccccc2)[nH]c2ccc(F)cc12 3.13%
O=C(C1CC1)N1N=C(c2ccc(Br)cc2)CC1(O)C(F)(F)F (stereo not drawn) -10.1%
COc1cc(OC)cc(-c2c(C#Cc3ccsc3)c3cc(-c4cc(OC)c(OC)c(OC)c4)ccc3n2C)c1 9.2%
CCCc1nc(SCC(=O)NCc2ccco2)c2c(=O)n(C)c(=O)n(C)c2n1 19.7%
Cc1cccn2c(=O)c(C=NCCO)c(NCc3ccco3)nc12 -3.39%
Cc1cccc(Nc2nc(Cl)ncc2F)c1C -11.5%
COc1ccccc1C=NN=Cc1ccccc1O 27.4%
COC(CNC(=O)c1ccc(N2CCC3(CC2)OCCO3)c([N+](=O)[O-])c1)OC -6.61%
CC(=O)Nc1ccc(NC(=O)C(c2ccccc2)c2ccccc2)cc1 1.86%
CCOC(=O)[C@H]1[C@H]2COc3ccc(OC)cc3[C@@H]2N2C(=O)CN(C)C(=O)[C@@]12C -6.5%
COc1ccc(C2=NN(C(=O)CSC3=NN4CCCC(=O)N=C4S3)C(c3cccc(OC)c3OC)C2)cc1 (stereo not drawn) 5.71%
CCOC(=O)Nc1ccc2c(c1)N(C(=O)CN(C)C)c1ccccc1CC2 -14.1%
Cn1c(=O)c2c(ncn2CC(=O)Nc2cc(S(=O)(=O)N3CCCCC3)ccc2O)n(C)c1=O 12%
CCCN1C(=O)C2(SC(NC(C)=O)=NN2C(C)=O)c2cc(C)cc(C)c21 (stereo not drawn) -12.8%
CCC(C)[C@H](NC(=O)NCc1cccnc1)C(=O)OC (stereo partly drawn) 9.79%
C=CCN1CCc2cc(O)c(O)cc2C(c2ccccc2)C1 (stereo not drawn) -0.248%
Cc1ccc(C)c(S(=O)(=O)N2CCN(C(=O)c3ccc(C)s3)CC2)c1 -14.8%
COc1ccccc1-c1ccccc1C1=CC(=O)CC(C)(C)C1=O 20.8%
CCOC(=O)N1CCN(C(=O)C2CCC(=O)N(Cc3ccccc3OC)C2)CC1 (stereo not drawn) 7.61%
COc1ccc(C(=O)NCCN2CCOCC2)cc1[N+](=O)[O-] 6.07%
CNC(=O)c1[nH]cnc1C(=O)N[C@@H](CCCCNC(=O)OC(C)(C)C)C(=O)OC(C)(C)C 34%
Cc1cccc(C)c1Nc1nc2ccccc2o1 2.89%
OCc1cc(C(O)CNCCCCCCOCCCCc2ccccc2)ccc1O (stereo not drawn) 6.71%
COc1ccccc1NC(=O)c1c(Nc2ccccc2C)sc(C(=O)Nc2cccc(Cl)c2)c1N 3.23%
O=C(OCc1nc2ccccc2s1)[C@@H]1CCCN1S(=O)(=O)c1ccccc1F 8.66%
C[C@@H](OC(=O)c1[nH]cnc1C(=O)N1CCc2ccccc2C1)c1ccccc1 5.49%
O=C(Nc1ccc(Cl)cc1)c1ccco1 2.2%
CSCCC(NC(=O)c1ccco1)C(=O)OCC(=O)Nc1ncc(Cl)c(C)c1Cl (stereo not drawn) 5.14%
C[C@H]1C[C@H]2[C@@H]3CCC4=CC(=O)C=C[C@]4(C)[C@@]3(F)[C@@H](O)C[C@]2(C)[C@@]1(O)C(=O)CO -27.3%
CCn1c(CCNC(=O)c2ccc(OC)cc2)nnc1SCc1ccc(Cl)cc1Cl -10.7%
CCC(Oc1ccccc1)C(=O)NC1CCSC1=O (stereo not drawn) 0.894%
CC1=C(C)C(OCCCl)N(c2cc(O)c(Cl)cc2F)C1=O (stereo not drawn) -1.48%
O=C(C[n+]1ccccc1)N/N=C/c1ccc(O)cc1 12.7%
CC(C)Cc1ccc([C@H](C)C(=O)O)cc1 10.3%
Cc1ccc(CNC(=O)C2CCN(S(=O)(=O)c3c(C)noc3/C=C/c3ccco3)CC2)cc1 23.8%
C[C@@H]1CN([C@@H](C)CO)C(=O)c2cc(NC(=O)Nc3ccccc3)ccc2O[C@H]1CN(C)C(=O)Nc1cccc2ccccc12 -8.5%
O=C(NN1C(=O)C2C3C=CC(C4CC34)C2C1=O)c1cccc(Cl)c1 (stereo not drawn) 2.66%
Nc1ccc(CCNc2ncnc3c2ncn3[C@@H]2O[C@H](CO)[C@@H](O)[C@H]2O)cc1 -19.4%
Nc1ccn(C2CCCO2)c(=O)n1 (stereo not drawn) -9.64%
NC(=O)c1ncn([C@@H]2O[C@H](CO)[C@@H](O)[C@H]2O)n1 44.1%
CCOc1ccccc1/C=C/c1onc(C)c1S(=O)(=O)N1CCC(C(=O)N(CC)CC)CC1 -2.53%
CCCC(=O)NCCCc1nc2ccccc2n1C -6.19%
COc1nc(Nc2nc3ccccc3c(=O)[nH]2)nc2ccc(C)cc12 63.8%
COc1c(S(=O)(=O)N2CCN(c3ccc(F)cc3)CC2)ccc(Cl)c1Cl 0.418%
O=C(CCCOc1ccccc1)N1CCN(c2ccccc2)CC1 -13.6%
Cc1ccc(NC(=S)Nc2cccc(S(=O)(=O)Nc3c(C)n(C)n(-c4ccccc4)c3=O)c2)cc1 -6.17%
Cc1cccc(NC(=O)Nc2c(C)n(C)n(-c3ccccc3)c2=O)c1C 2.9%
C/C(=N\NS(=O)(=O)c1ccc([N+](=O)[O-])cc1)c1cccs1 28.1%
O=C(CCNc1cccc(F)c1)c1cc2ccccc2o1 -15.8%
Cc1ccccc1CC(=O)NCc1cccnc1 2.8%
COc1ccc(-c2ccc3c(c2)S(=O)(=O)c2cccc(C(=O)NCc4cc(C)oc4C(F)(F)F)c2C3=O)cc1OC 64.1%
Cc1ccc(N2CCCCn3c2nc2c3c(=O)n(CC(=O)O)c(=O)n2C)cc1 1.98%
